Laboratory results: PubChem BioAssay (NCATS)
Several values for one entry are separate records, joined by “and”; a condition that tells them apart may be missing. Equal values may be shown once. Results filed as inconclusive are left out. Activity calls are given as the source filed them. Unless noted, the call rests on the fitted dose curve; in most records, active means well fitted curve in the direction sought with a large enough effect; inconclusive means small, poorly fitted or top-dose-only effect, or another doubt; inactive means no such curve, though single readings can be large; an effect the other way counts as inactive or inconclusive.

Key:
[1] = Cell Viability - BJ (AID 421; calls by dose curve;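 further: potency means the concentration at half of the fitted maximal effect; cells exposed to compound for 40 hours at 37 °C before readout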); details: BJ fibroblast viability, qHTS
In short: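 Normal human BJ foreskin fibroblasts, 1500/well in complete medium, treated 40 hr at 37 °C. Cellular ATP by CellTiter-Glo luminescence; normalized to DMSO and 100 uM tamoxifen, AC50 from Hill fit.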

[2] = Cellular Toxicity (caspase-3) HepG2 (AID 654); details: HepG2 caspase-3 activation, luminescence, 0% = DMSO only, 100% = tamoxifen; series mostly up to 92.2 µM;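 further: cells exposed to compound for 16 hours before reading; 0% = DMSO alone and 100% = caspase signal from 100 µM tamoxifen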
In short: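 HepG2 cells (1500/well) in complete medium were treated with compounds for 16 hr at 37 °C. Caspase-3/7 activity was then read as luminescence from peptide-aminoluciferin cleavage. AC50 came from Hill fits, normalized to DMSO and 100 uM tamoxifen.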

[3] = Cellular Toxicity (caspase-3) BJ (AID 658); details: BJ fibroblasts, luminescence, normalized: DMSO 0%, staurosporine 100%; series mostly up to 91.7 µM
In short: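 Luminescent aminoluciferin-substrate cleavage reports caspase 3/7 activity in normal human BJ fibroblasts after 16 hr compound exposure at 37 °C. Normalized to DMSO (basal) and 10 uM staurosporine (100%); AC50 from Hill fit of concentration-response.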

[4] = Cellular Toxicity (caspase-3) MRC-5 (AID 659); details: MRC-5 cells, luminescence, normalized: DMSO 0%, 10 µM staurosporine 100%; series mostly up to 91.7 µM
In short: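 Luminescence from caspase-cleaved aminoluciferin substrate (Caspase-Glo 3/7, 1 hr RT) reports caspase 3/7 activity in MRC-5 lung fibroblasts after 16 hr compound exposure. Normalized to DMSO basal and 10 uM staurosporine as 100%; AC50 from Hill fits.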

[5] = Cellular Toxicity (caspase-3) Hek293 (AID 664); details: HEK293 caspase-3 activation, DMSO = 0%, 100 µM tamoxifen = 100%; at 92.2 µM (top of the series);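 further: cells exposed to compound for 16 h at 37 °C before readout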
In short: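 HEK293 cells were exposed to compounds in complete medium for 16 hr at 37 °C, then caspase-3/7 activity was read by Caspase-Glo 3/7 luminescence after 20 min at room temperature. Data normalized to DMSO and 100 uM tamoxifen; AC50 from Hill fits.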

[6] = Cellular Toxicity (caspase-3) N2a (AID 665); details: N2a cells, luminescence, normalized: DMSO 0%, 10 µM staurosporine 100%; series mostly up to 92.2 µM;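 further: compound exposure lasted 16 h at 37 °C before readout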
In short: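 Mouse N2a neuroblastoma cells (1500/well) were treated with compounds for 16 h at 37 °C, then caspase-3/7 activity was read by Caspase-Glo luminescence after 1 h at room temperature. Data were normalized to DMSO and 10 uM staurosporine; AC50 from Hill fits.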

[7] = Cellular Toxicity (caspase-3) NIH 3T3 (AID 666); details: NIH 3T3 caspase-3 activation, apoptosis/toxicity; series mostly up to 92.2 µM;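 further: caspase signal read after 16 h compound exposure; 0% = DMSO basal and 100% = 100 µM tamoxifen stimulation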
In short: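 Mouse NIH 3T3 fibroblasts (1000 cells/well) were treated with compound for 16 hr at 37°C in complete medium; caspase-3/7 activity was read by Caspase-Glo luminescence. Normalized to DMSO and 100 uM tamoxifen; AC50 from Hill fits.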

[8] = Cell Viability - LYMP2-001 (AID 921); details: LYMP2-001 lymphoblastoid cell viability; series mostly up to 92.2 µM;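 further: 0% = DMSO only and full inhibition = tetraoctylammonium bromide control wells; nearly all actives have a fitted effect of over 70% in size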
In short: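 Human lymphoblastoid LYMP2-001 cells, 2500 per well, in complete medium, treated 24 h at 37 C. Viability from cellular ATP by CellTiter-Glo luminescence; AC50 from Hill-equation fits of qHTS concentration-response.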

[9] = MultiTox-Fluor Cytotoxicity Assay - LYMP1-001 - Dead Cells (AID 946); details: LYMP1-001 lymphoblastoid cells, dead-cell protease fluorescence; series mostly up to 92.2 µM;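 further: 0% = DMSO and 100% = tetraoctylammonium bromide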
In short: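 LYMP1-001 lymphoblastoid cells (2500/well) treated 16 h at 37 C. Dead-cell protease cleavage of bis-AAF-R110 read at Ex/Em 485/520. Normalized to DMSO and 15 uM tetraoctylammonium bromide; AC50 from Hill fits.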

[10] = MultiTox-Fluor Cytotoxicity Assay - LYMP1-002 - Live Cells (AID 955); details: LYMP1-002 lymphoblastoid live-cell protease fluorescence viability; series mostly up to 46.1 µM; further: on the % scale 0 is the no-effect control and ±100 the full control effect
In short: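 Human lymphoblastoid LYMP1-002 cells, 2500/well in complete medium, rested 5 hr at 37 C, then exposed to compounds for 16 hr at 37 C. Live-cell protease cleavage of GF-AFC read by fluorescence (Ex/Em 405/510) after 60 min at room temperature; AC50 from Hill fits.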

[11] = MultiTox-Fluor Cytotoxicity Assay - LYMP1-003 - Dead Cells (AID 961); details: LYMP1-003 lymphoblastoid cells, dead-cell protease fluorescence; series mostly up to 92.2 µM;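 further: 0% = DMSO and 100% = tetraoctylammonium bromide; nearly all actives have a fitted effect of over 70% in size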
In short: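 LYMP1-003 human lymphoblastoid cells (2500/well) exposed to compound 16 h at 37 C in complete medium; dead-cell protease read with bis-AAF-R110 fluorescence (Ex/Em 485/520) after 60 min at room temperature. Normalized to DMSO and 15 uM tetraoctylammonium bromide; AC50 from Hill fit.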

[12] = MultiTox-Fluor Cytotoxicity Assay - LYMP1-003 - Live Cells (AID 962); details: LYMP1-003 lymphoblastoid cells, MultiTox-Fluor live-cell protease fluorescence; series mostly up to 92.2 µM;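 further: 0% = DMSO only and full loss = 92 µM tetraoctylammonium bromide; cytotoxic hits lower the live-cell protease signal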
In short: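 LYMP1-003 human lymphoblastoid cells (2500/well) in complete medium were preincubated 5 hr at 37 C, then exposed to compounds for 16 hr at 37 C. Live-cell protease cleavage of GF-AFC read by fluorescence (Ex/Em 405/510); AC50 from Hill fits.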

[13] = Cell Viability - LYMP2-021 (AID 974); details: LYMP2-021 lymphoblastoid cells viability; series mostly up to 92.2 µM;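 further: compound exposure lasts 24 hours at 37 °C; on the % scale 0 is the no-effect control and ±100 the full control effect; nearly all actives have a fitted effect of over 55% in size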
In short: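 Human lymphoblastoid cells (2500/well) were preincubated 5 hr at 37 C, then exposed to compounds for 24 hr at 37 C in complete medium. Intracellular ATP was read by CellTiter-Glo luminescence; AC50 came from Hill-equation fits of concentration-response data.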

[14] = Cell Viability - LYMP2-025 (AID 976); details: LYMP2-025 lymphoblastoid cell viability; series mostly up to 92.2 µM;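 further: plate controls were DMSO only for no effect and tetraoctylammonium bromide control for full effect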
In short: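 Human lymphoblastoid LYMP2-025 cells (2500/well) were pre-incubated 5 hr at 37 C, then treated with compounds for 24 hr at 37 C in complete medium. Viability was read as intracellular ATP by CellTiter-Glo luminescence; AC50 from Hill fits.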

[15] = Cell Viability - LYMP2-006 (AID 978); details: LYMP2-006 lymphoblastoid cell viability, qHTS; series mostly up to 92.2 µM; further: on the % scale 0 is the no-effect control and ±100 the full control effect; nearly all actives have a fitted effect of over 60% in size
In short: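 Human lymphoblastoid cells (LYMP2-006), 2500/well in complete medium, were treated with compound for 24 hr at 37 C. Cellular ATP was read by CellTiter-Glo luminescence after 30 min, and AC50 values came from Hill-equation fits of concentration-response data.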

[16] = Cell Viability - LYMP1-002 - Assay at 24 hr (AID 993); details: LYMP1-002 lymphoblastoid cells viability; series mostly up to 92.2 µM; further: on the % scale 0 is the no-effect control and ±100 the full control effect
In short: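 Human lymphoblastoid LYMP1-002 cells, 2500/well in complete medium, were treated with compounds for 24 h at 37 C; intracellular ATP was read by CellTiter-Glo luminescence. AC50 values came from Hill-equation fits of qHTS concentration-response data.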

[17] = Cell Viability - LYMP1-002 - Assay at 40 hr (AID 994); details: LYMP1-002 lymphoblastoid cell viability; series mostly up to 92.2 µM;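 further: 0% = DMSO only and full inhibition = 92 µM tetraoctylammonium bromide; nearly all actives have a fitted effect of over 60% in size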
In short: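 Human lymphoblastoid cells, 2500/well in complete medium, were preincubated 5 hr at 37 C, then exposed to compounds for 40 hr at 37 C. Intracellular ATP was read by CellTiter-Glo luminescence after 30 min at room temperature; AC50 from Hill-equation fits.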

[18] = qHTS Assay for Identification of Small Molecule Inducers of Hypoxia Response (AID 2120; active means well fitted curve in the direction sought with a large enough effect in the signal ratio, with a control signal flat, not every such curve was filed as active; the % refers to the signal ratio; further: 0% is about no effect); details: hypoxia response reporter cells, beta-lactamase ratio readout; series mostly up to 104 µM
In short: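 HRE-beta-lactamase reporter in CellSensor HRE-bla ME-180 cells, 2500 cells/well in Opti-MEM with 0.5% dialyzed FBS; compounds tested as titration series, 17 h at 37 degrees C. CCF4 substrate 2.5 h at room temperature; AC50 from 460/530 nm ratio.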

[19] = target: Peroxisome proliferator-activated receptor alpha (Homo sapiens) (UniProt Q07869); test: qHTS assay for small molecule agonists of the peroxisome proliferator-activated receptor alpha (PPARalpha) signaling pathway (AID 651778); details: PathHunter PPARalpha complementation, chemiluminescence, 6 h; hits give high values; further: % of control where 0% means no effect
Chain of Peroxisome proliferator-activated receptor alpha (Homo sapiens) (Q07869 whole entry, looked up): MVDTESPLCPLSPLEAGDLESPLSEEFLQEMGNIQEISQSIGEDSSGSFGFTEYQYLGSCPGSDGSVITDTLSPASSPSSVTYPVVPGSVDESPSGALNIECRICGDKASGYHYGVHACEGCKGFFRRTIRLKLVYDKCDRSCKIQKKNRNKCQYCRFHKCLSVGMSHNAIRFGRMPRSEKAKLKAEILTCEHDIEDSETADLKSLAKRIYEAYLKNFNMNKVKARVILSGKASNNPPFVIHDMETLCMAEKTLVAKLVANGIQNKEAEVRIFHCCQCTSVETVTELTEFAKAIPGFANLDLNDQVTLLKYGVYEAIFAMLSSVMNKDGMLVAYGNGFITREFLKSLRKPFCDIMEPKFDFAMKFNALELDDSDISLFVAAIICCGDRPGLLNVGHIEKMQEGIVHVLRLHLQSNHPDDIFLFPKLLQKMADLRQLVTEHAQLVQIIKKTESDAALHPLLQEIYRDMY
In short: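 Cells plated at 2,000/well and held overnight at 37 C, 5% CO2, then compound added by pin tool for 6 hr; after PathHunter detection reagent and 60 min at room temperature, chemiluminescence from enzyme complementation was read.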

[20] = qHTS assay for cell viability of the p53RE-bla HCT-116 cell line (AID 743292); details: p53RE-bla HCT-116 viability, ATP luminescence, 16 h; series mostly up to 95 µM; further: on the % scale 0 is the no-effect control and ±100 the full control effect; nearly all actives have a fitted effect of over 55% in size
In short: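 Quantitative high-throughput format: compounds in DMSO were pinned onto p53RE-bla HCT-116 cells (4,000/well) and incubated 16 h at 37 C. Total intracellular ATP, read by CellTiter-Glo luminescence, reflects viable cell number.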

N#CC(O)c1ccccc1 (stereo not given)
inactive: Potency [1] > 92 µM | outcome [2] | outcome [3] | outcome [4] | caspase-3 activation [5] 0.0339% | outcome [6] | Potency [7] | Potency [8] | outcome [9] | outcome [10] | Potency [11] | outcome [12] | Potency [13] | Potency [14] | Potency [15] | Potency [16] | Potency [17] | Potency [18] | max response [19] 12.9% | Potency [20]

Cc1ccc(N)cc1N
inactive: Potency [1] > 92 µM | outcome [2] | outcome [3] | outcome [4] | caspase-3 activation [5] 0.128% | outcome [6] | Potency [7] | Potency [8] | outcome [9] | outcome [10] | Potency [11] | outcome [12] | Potency [13] | Potency [14] | Potency [15] | Potency [16] | Potency [17] | Potency [18] | max response [19] 6.43% and -0.158% | Potency [20]

ClC(Cl)(Cl)C(Cl)(Cl)Cl
inactive: Potency [1] > 92 µM | outcome [2] | outcome [3] | outcome [4] | caspase-3 activation [5] -1.3% | outcome [6] | Potency [7] | Potency [8] | outcome [9] | outcome [10] | Potency [11] | outcome [12] | Potency [13] | Potency [14] | Potency [15] | Potency [16] | Potency [17] | Potency [18] | max response [19] -2.99% | Potency [20]

BrCC(Br)C1CCC(Br)C(Br)C1 (stereo not given)
inactive: Potency [1] > 92 µM | outcome [2] | outcome [3] | outcome [4] | caspase-3 activation [5] 6.64% | outcome [6] | Potency [7] | Potency [8] | outcome [9] | outcome [10] | Potency [11] | outcome [12] | Potency [13] | Potency [14] | Potency [15] | Potency [16] | Potency [17] | Potency [18] | max response [19] 4.79% | Potency [20]

C=CCBr
inactive: Potency [1] > 92 µM | outcome [2] | outcome [3] | outcome [4] | caspase-3 activation [5] 1.99% | outcome [6] | Potency [7] | Potency [8] | outcome [9] | outcome [10] | Potency [11] | outcome [12] | Potency [13] | Potency [14] | Potency [15] | Potency [16] | Potency [17] | Potency [18] | max response [19] -4.55% | Potency [20]

ClCCOCOCCCl
inactive: Potency [1] > 92 µM | outcome [2] | outcome [3] | outcome [4] | caspase-3 activation [5] -1.31% | outcome [6] | Potency [7] | Potency [8] | outcome [9] | outcome [10] | Potency [11] | outcome [12] | Potency [13] | Potency [14] | Potency [15] | Potency [16] | Potency [17] | Potency [18] | max response [19] -0.0658% | Potency [20]
